Data from PubChem BioAssay (NCATS).
Records with an inconclusive call do not appear. Calls of active or inactive are those of the source. Calls come from the whole dose curve; as a rule, active = well fitted cell-killing curve with a large enough effect; inconclusive = small, poorly fitted or top-dose-only effect; inactive = flat fitted curve, though single readings scatter.

Tests used:
[1] = Cell Viability - LYMP2-011 (AID 969);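 note: cells exposed to compound for 24 hours; nearly all actives have a fitted effect of over 60% in size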
Summary of the method: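 Luminescent ATP read-out (CellTiter-Glo, 30 min RT) after 24 hr compound exposure at 37 C in human lymphoblastoid cells, 2500 cells/well. Decreasing ATP indicates cytotoxicity; AC50 from standard Hill fit.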

[2] = Cell Viability - LYMP2-013 (AID 970); note: series mostly up to about 92 µM; nearly all actives have a fitted effect of over 55% in size
Summary of the method: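 CellTiter-Glo luminescence (cellular ATP) read after 30 min at RT. Cells: human lymphoblastoid line, 2500/well, 24 hr compound exposure at 37 C. Tetraoctylammonium bromide positive control; AC50 via standard Hill fit of qHTS titrations.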

[3] = Cell Viability - LYMP2-015 (AID 971); note: nearly all actives have a fitted effect of over 55% in size
Summary of the method: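 qHTS cytotoxicity: 2500 cells/well, 5 hr 37 C, compound 24 hr 37 C, CellTiter-Glo 30 min RT, luminescence. Loss of ATP = toxicity; AC50 via standard Hill fit.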

[4] = Cell Viability - LYMP2-017 (AID 972);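 note: series mostly up to about 92 µM; cells exposed to compound for 24 hours at 37 °C; nearly all actives have a fitted effect of over 55% in size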
Summary of the method: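 Luminescent ATP read-out (CellTiter-Glo, 30 min RT) reports viable cell number. Cells: human lymphoblastoid line, 2500 per well, 5 hr preincubation, 24 hr compound exposure at 37 C. AC50 is derived from qHTS concentration-response data using the standard Hill model.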

[5] = Cell Viability - LYMP2-019 (AID 973); note: nearly all actives have a fitted effect of over 55% in size
Summary of the method: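 qHTS, 1536-well; 2500 cells/well; 5 hr pre-incubation, 24 hr compound exposure, 37 C; CellTiter-Glo added, 30 min RT; luminescence read; AC50 via standard Hill equation.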

[6] = Cell Viability - LYMP2-021 (AID 974)
Summary of the method: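 ATP luminescence (CellTiter-Glo, 30 min RT) after 24 h compound exposure at 37 C; 2500 human lymphoblastoid cells/well, 5 h settle beforehand. Cytotoxicity = concentration-dependent ATP drop, AC50 by Hill fit.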

[7] = Cell Viability - LYMP2-023 (AID 975)
Summary of the method: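 CellTiter-Glo luminescence after 30 min at room temperature; decrease in intracellular ATP reflects toxicity. Cells: human lymphoblastoid line, 2500/well, 24 hr compound exposure at 37 C. AC50 fitted to standard Hill equation from concentration-response.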

[8] = Cell Viability - LYMP2-025 (AID 976); note: series mostly up to about 92 µM
Summary of the method: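 CellTiter-Glo luminescence (cellular ATP) after 24 h compound exposure at 37 C; LYMP2-025 human lymphoblastoid cells, 2500/well, complete medium. Tetraoctylammonium bromide positive control. AC50 by Hill equation fit of qHTS concentration-response.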

[9] = Cell Viability - LYMP2-002 (AID 977); note: series mostly up to about 92 µM
Summary of the method: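 Human lymphoblastoid cells, 2500/well, complete medium; 5 h 37 C settle; compound 24 h 37 C; CellTiter-Glo, 30 min RT; luminescence. Decrease in ATP = cytotoxicity; AC50 via Hill equation.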

[10] = Cell Viability - LYMP2-006 (AID 978);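 note: series mostly up to about 92 µM; cells exposed to compound for 24 hours; nearly all actives have a fitted effect of over 60% in size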
Summary of the method: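 In this cytotoxicity screen, the human lymphoblastoid line grew in complete medium with test compounds for 24 hr at 37 C. Cellular ATP served as the viability signal.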

Measured: outcome

Cc1cc(O)c2c(c1)C(=O)c1cccc(O)c1C2=O
inactive: all assays above
